Several values for one entry are separate records, joined by “and”; a condition that tells them apart may be missing. Equal entries are not always repeated. The whole screen tested about 340,000 compounds, of which about 5,100 (1.5%) were called active. The sample holds actives, similar compounds and a random draw of the others, so the mix is not that of the screen. A number with no mark means an inactive call.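 The calls were made as follows: active = mean Tm shift, scaled 0 neutral to 100 positive control, at about 1.3% or above, every replicate too (limit read from the data); inconclusive = no clear call, values can overlap the other calls; inactive = the rest.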

Chain of Fibroblast growth factor 22 (Homo sapiens) (Q9HCT0 whole entry, looked up): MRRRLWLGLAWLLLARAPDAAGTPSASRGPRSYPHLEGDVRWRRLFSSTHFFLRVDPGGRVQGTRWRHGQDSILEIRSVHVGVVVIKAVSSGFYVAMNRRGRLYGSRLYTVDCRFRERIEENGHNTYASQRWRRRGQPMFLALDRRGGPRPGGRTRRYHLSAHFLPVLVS

This assay has as its target Fibroblast growth factor 22 (Homo sapiens) (UniProt Q9HCT0). Nature of the assay: FGF22 ligand-induced thermal stabilization – biophysical, thermal shift, single point, FGF22 synaptogenesis inhibitor project, primary screen (AID 651658). Particulars: recombinant FGF22 thermal shift, SYPRO orange fluorescence; at 9.99 µM; active compounds read high; percent of sucrose octasulfate shift, DMSO zero.
`C[C@@H]1CN([C@@H](C)CO)C(=O)c2cc(NC(=O)CCCCCC(=O)Nc3ccccc3N)ccc2O[C@@H](C)CCCCO[C@@H]1CN(C)CC1CCCCC1`: the activity (Tm shift, normalised) was -0.209%.

Turning to `Cn1c(=O)n(C)c2cc(NS(=O)(=O)c3ccc(F)cc3)ccc21`, the activity (Tm shift, normalised) is 43.1% (active).

Regarding `C[C@@H]1CN([C@@H](C)CO)S(=O)(=O)c2ccc(C3=CCCC3)cc2O[C@H]1CN(C)C(=O)CC1CC1`, the activity (Tm shift, normalised) is -0.028%.

As for `CC(=O)Cc1nsc(NC(=O)c2ccc(Cl)cc2Cl)n1`, the activity (Tm shift, normalised) was 44.2% (active).

Consider `COCC#Cc1ccc([C@H]2[C@H]3CN(Cc4ccncc4)CCCCN3[C@H]2CO)cc1`, for which the activity (Tm shift, normalised) was 0.633%.

Regarding `CCN(CC)C(=O)C(=O)Nc1cccc(Br)c1`, the activity (Tm shift, normalised) was 43.2% (active).

For `C[C@@H]1CCCCO[C@H](CN(C)S(=O)(=O)c2cccs2)[C@@H](C)CN([C@@H](C)CO)C(=O)c2cc(NC(=O)NC3CCCCC3)ccc2O1`, the activity (Tm shift, normalised) was -0.096%.

As for `CNS(=O)(=O)c1ccc(NC(=O)Nc2ccc3c(c2)OCO3)cc1`, the activity (Tm shift, normalised) is -0.016%.

For the compound `COc1ccc(C2=NN(C(=O)c3ccccc3C(=O)O)C(c3ccccc3O)C2)cc1` (stereo not drawn), the activity (Tm shift, normalised) was -0.24%.

For `Cn1c2c(c(=O)n(C)c1=O)C(c1cccc(F)c1)C(C#N)=C(N)O2` (stereo not drawn), the activity (Tm shift, normalised) is -0.167%.

For `Cc1ccc(NC(=O)CSc2nnc(CNC(=O)c3ccccc3F)o2)cc1`, the activity (Tm shift, normalised) is 44% (active).

Take `CCOc1ccc(CN2CCN(CCCc3ccccc3)C(CCO)C2)cc1` (stereo not drawn): the activity (Tm shift, normalised) was -0.164%.

In the case of `S=C(Cc1ccc(Cl)cc1)N1CCOCC1`, the activity (Tm shift, normalised) is 43.7% (active).

For `C[C@H](CO)N1C[C@H](C)[C@@H](CN(C)C(=O)c2cnccn2)Oc2ncc(-c3ccccc3F)cc2C1=O`, the activity (Tm shift, normalised) is -0.163%.

On to `CCCNC(=O)N1CC2(CCN(C(=O)C3CC3)CC2)c2c([nH]c3cc(OC)ccc23)[C@H]1CO`, for which the activity (Tm shift, normalised) was -0.002%.

Consider `CNC[C@H]1Oc2ncc(-c3ccccc3F)cc2C(=O)N([C@H](C)CO)C[C@H]1C`, for which the activity (Tm shift, normalised) was -0.078%.

As to `CC(=O)NC[C@H]1[C@H](c2ccccc2)[C@@H](CO)N1C(=O)Cc1cccnc1`, the activity (Tm shift, normalised) is -0.409%.

On to `O=C(N/N=C/c1c[nH]c2ccccc12)c1cc2ccccc2o1`, for which the activity (Tm shift, normalised) is 2.21% (active).

For `Cc1ccc(S(=O)(=O)N(C)C)cc1NC(=O)c1n[nH]c(=O)c2ccccc12`, the activity (Tm shift, normalised) was -0.104%.

For `CCC(C)N(C(=O)CSc1nnnn1-c1ccccc1OC)C1CCS(=O)(=O)C1` (stereo not drawn), the activity (Tm shift, normalised) is -0.269%.

In the case of `CC(=O)N1c2ccc(S(=O)(=O)N3CCCC(C(=O)NCc4ccc(Cl)cc4)C3)cc2CC1C` (stereo not drawn), the activity (Tm shift, normalised) was 0.095%.

`Cc1ccc(S(=O)(=O)Nc2ccc(F)c(S(=O)(=O)N3CCOCC3)c2)cc1`: the activity (Tm shift, normalised) is 43.3% (active).

For the compound `CC(=O)c1ccccc1OCc1ccc(C(=O)c2ccccc2)cc1`, the activity (Tm shift, normalised) was -0.1%.

Consider `COc1cccc(NC(=O)N2C3CCCC2CC(NC(C)=O)C3)c1` (stereo not drawn), for which the activity (Tm shift, normalised) is 0.301%.

`COCc1cn(CC[C@H]2CC[C@H](NC(=O)Nc3ccc4c(c3)OCO4)[C@@H](CO)O2)nn1`: the activity (Tm shift, normalised) is -0.239%.

`C[C@@H]1CN([C@@H](C)CO)C(=O)c2cc(NC(=O)Nc3ccc4c(c3)OCO4)ccc2O[C@@H](C)CCCCO[C@@H]1CN(C)S(=O)(=O)c1cccs1`: the activity (Tm shift, normalised) was 0.586%.

`COc1cccc(C(=O)n2ccc(-c3cccs3)n2)c1`: the activity (Tm shift, normalised) was -0.099%.

In the case of `O=S(=O)(N[C@@H]1CC[C@H](CCn2cc(C3(O)CCCC3)nn2)O[C@@H]1CO)c1ccc(Cl)cc1`, the activity (Tm shift, normalised) was -0.216%.

With `C[C@@H]1CN([C@H](C)CO)C(=O)c2cc(NC(=O)Cc3ccccc3)ccc2O[C@@H](C)CCCCO[C@@H]1CN(C)Cc1ccncc1`, the activity (Tm shift, normalised) is -0.393%.

With `C[C@@H]1CCCCO[C@@H](CN(C)Cc2ccccc2)[C@H](C)CN([C@H](C)CO)C(=O)c2cc(NC(=O)Nc3cccc4ccccc34)ccc2O1`, the activity (Tm shift, normalised) is -0.579%.

As for `COc1cccc(NC(=O)N2[C@@H]3CNC[C@H]2C3c2ccc(-c3ccncc3)cc2)c1` (stereo partly drawn), the activity (Tm shift, normalised) is 0.042% and -0.443%.

Regarding `COc1cccc(S(=O)(=O)N2C[C@@H](O)COC[C@@H]3O[C@H](CC(=O)Nc4ccccc4)CC[C@H]32)c1`, the activity (Tm shift, normalised) is -0.453%.

For the compound `O=[N+]([O-])c1ccc(N2CCN(CC(O)COc3ccccc3)CC2)cc1` (stereo not drawn), the activity (Tm shift, normalised) is 43.9% (active).

For the compound `C[C@@H]1CCCCO[C@H](CN(C)Cc2ccc3c(c2)OCO3)[C@H](C)CN([C@@H](C)CO)C(=O)c2cc(NS(=O)(=O)c3cccs3)ccc2O1`, the activity (Tm shift, normalised) was -0.357% and -0.044%.

`CN1CCN(C(=O)c2ccc(-c3ccc(Br)cc3)o2)CC1`: the activity (Tm shift, normalised) was -0.078%.

As to `O=C(C[C@H]1C[C@H]2c3cc(NC(=O)Nc4ccc(F)cc4)ccc3O[C@H]2[C@@H](CO)O1)NCC1CC1`, the activity (Tm shift, normalised) is -0.077%.

For `O=C(Nc1ccccc1F)N1C[C@H]2[C@@H](c3ccccc31)[C@H](CO)N2C(=O)c1ccccn1`, the activity (Tm shift, normalised) is -1.13%.

Turning to `COc1ccc2c3c([nH]c2c1)[C@@H](CO)NCC31CN(S(=O)(=O)c2cccs2)C1`, the activity (Tm shift, normalised) is 0.072%.

As for `C/C=C/c1ccc(OCC(O)CN2CCCCCCC2)c(OC)c1` (stereo not drawn), the activity (Tm shift, normalised) is 0.015%.

On to `COc1ccc(NC(=O)CCNC(=O)Cn2cnc3sc4c(c3c2=O)CCCC4)cc1OC`, for which the activity (Tm shift, normalised) is 0.026%.

As to `CC(C)c1nc2sc3c(c2c(=O)n1N)CC(C)(C)OC3`, the activity (Tm shift, normalised) was 42.9% (active).

Consider `C[C@@H]1CN([C@@H](C)CO)C(=O)c2cccc(NC(=O)Nc3ccc(C(F)(F)F)cc3)c2O[C@@H]1CN(C)S(=O)(=O)c1ccc(F)cc1`, for which the activity (Tm shift, normalised) is -0.433%.

For `Cc1cc(C)c(-c2c(O)c3ccccc3n(C)c2=O)c(C)c1`, the activity (Tm shift, normalised) was -0.131%.

For `O=C(O)CCC(=O)N(Cc1ccccc1)Cc1ccccc1`, the activity (Tm shift, normalised) was -0.007%.

Turning to `CC(C)NC(=O)N(C)C[C@H]1Oc2ccc(NC(=O)CCCCCC(=O)Nc3ccccc3N)cc2C(=O)N([C@@H](C)CO)C[C@@H]1C`, the activity (Tm shift, normalised) is -0.213%.

Consider `CCOc1ccc(S(=O)(=O)NCCC(=O)N2CCCCCCC2)cc1`, for which the activity (Tm shift, normalised) is 0.162%.

As to `O=C(N[C@H]1CC[C@@H](CCNS(=O)(=O)c2ccccc2)O[C@@H]1CO)c1cnccn1`, the activity (Tm shift, normalised) is -0.268%.

For the compound `COc1ccc(F)c(-c2nc(CN3CCC(c4ccccc4)CC3)c(C)o2)c1`, the activity (Tm shift, normalised) is 0.157%.

Turning to `O=C(Cn1cnc2ccccc21)Nc1ccccc1-c1ccccc1`, the activity (Tm shift, normalised) is 0.098%.

For the compound `O=C(Nc1ccccc1)c1ccccc1Br`, the activity (Tm shift, normalised) was -0.119%.

As to `CCCNS(=O)(=O)c1ccc(CCC(=O)N2CCCC2)cc1`, the activity (Tm shift, normalised) was 43% (active).

Regarding `COc1ccc(CN(C)C[C@@H]2OCCCC[C@@H](C)Oc3ccc(NS(=O)(=O)c4ccc(F)cc4)cc3C(=O)N([C@@H](C)CO)C[C@H]2C)cc1`, the activity (Tm shift, normalised) was -0.218%.

In the case of `C=CCc1ccccc1OCC(O)CN1CCN(CCO)CC1` (stereo not drawn), the activity (Tm shift, normalised) is -0.051%.

For `CCc1nnc(NS(=O)(=O)c2ccc(NC(=O)c3cccc(OC(F)(F)C(F)F)c3)cc2)s1`, the activity (Tm shift, normalised) is 1.64% (active).

Take `CO[C@@H]1CN(C)C(=O)c2ccc(NS(C)(=O)=O)cc2OC[C@H](C)N(C(=O)C2CC2)C[C@H]1C`: the activity (Tm shift, normalised) is -0.096%.

For the compound `Cc1cccc(C)c1NC(=S)N1CCCCCC1`, the activity (Tm shift, normalised) is -0.275%.

`Cc1ccc(NC(=O)Cn2c(C)csc2=O)cc1`: the activity (Tm shift, normalised) is -0.213%.

On to `OCCN1CCN(C(=S)c2ccc(-c3ccccc3)cc2)CC1`, for which the activity (Tm shift, normalised) is -0.171%.

Regarding `O=C(Cc1ccncc1)N[C@@H]1CC[C@H](CCn2cc(-c3ccccc3F)nn2)O[C@H]1CO`, the activity (Tm shift, normalised) is 0.128%.

In the case of `N#Cc1cccc(Nc2c3c(nc4ccccc24)CCCC3)c1`, the activity (Tm shift, normalised) is 0.042%.

Take `CC(C)Oc1ccccc1C(=O)NC(CO)C(=O)O` (stereo not drawn): the activity (Tm shift, normalised) is 42.8%.

As to `COc1ccc(S(=O)(=O)Nc2ccc3c(c2)C(=O)N([C@@H](C)CO)C[C@H](C)[C@H](CN(C)Cc2ccc(C(=O)O)cc2)OCCCC[C@@H](C)O3)cc1`, the activity (Tm shift, normalised) was 2.26% (active).

`CC(C)NC(=O)N1[C@H](CO)[C@H](c2ccccc2)C12CN(C(=O)Cc1ccccc1)C2`: the activity (Tm shift, normalised) was -0.087%.

On to `CCN(CC)N=Nc1cccc(NC(C)=O)c1`, for which the activity (Tm shift, normalised) was 0.992%.

Regarding `COc1cccc(C(=O)NNS(=O)(=O)c2ccc(F)cc2)c1`, the activity (Tm shift, normalised) is 0.083%.

Consider `COc1ccc(/C=N/NC(=O)c2ccccc2)cc1OS(=O)(=O)c1ccccc1`, for which the activity (Tm shift, normalised) was 43% (active).

For `CO[C@@H]1CN(C)C(=O)c2cc(NC(=O)Nc3cccc(F)c3)ccc2OC[C@H](C)N(C)C[C@@H]1C`, the activity (Tm shift, normalised) was -0.31%.

`CC(=NNC(=O)c1ccc2nc[nH]c2c1)c1ccc(Br)cc1`: the activity (Tm shift, normalised) is 0.573%.

As for `COc1cccc(S(=O)(=O)N2C[C@H](O)COC[C@H]3O[C@@H](CC(=O)N4CCN(c5ccccc5)CC4)CC[C@@H]32)c1`, the activity (Tm shift, normalised) is 0.06%.

Regarding `C[C@H](O)C#Cc1ccc2c(c1)O[C@H](CN(C)Cc1ccccn1)[C@H](C)CN([C@H](C)CO)S2(=O)=O`, the activity (Tm shift, normalised) was -0.169%.

Turning to `O=C(C1CCCC1)N1[C@H](CO)[C@@H]2c3ccccc3N(S(=O)(=O)c3ccccc3)C[C@@H]21`, the activity (Tm shift, normalised) is 0.581%.

`N#C[C@@H]1[C@H](c2ccccc2)[C@H](CO)N1C(=O)CN1CCOCC1`: the activity (Tm shift, normalised) was 0.041%.

`C[C@@H]1CN([C@H](C)CO)C(=O)c2cc(NS(=O)(=O)c3cccs3)ccc2O[C@@H](C)CCCCO[C@@H]1CN(C)C(=O)c1ccncc1`: the activity (Tm shift, normalised) is -0.018%.

These data come from PubChem BioAssay AID651658 (Broad Institute, 2012).
